pAkt inh – HTS Assay for Inhibitors of Akt Phophorylation: Primary Screen. Neuro2A IGF-stimulated pAkt S473 HTRF, 20 min; stronger effect = lower value. activity change, % for hits at 50 µM. 0.32% of 360,000 active. AID 651550, 2012; in the data active means activity change below about -80%; inconclusive means mostly about -51% to -80%
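Neuro2A cells in DMEM with 0.5% FBS, overnight at 37 deg C, given compound at single 50 µM final, then IGF (6 nM final) for 20 min at 37 deg C. Lysed; phospho-Akt Ser473 by HTRF after 24 h, 665/615 ratio.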
Six1-Eya2 blk – qHTS Assay for Inhibitors of the Six1/Eya2 Interaction. 0.56% of 360,000 active. activity change, % (concentration not given with the values). Homeobox protein SIX1 (Homo sapiens) + Protein phosphatase EYA2 (Homo sapiens), …. AlphaScreen GST-Six1/His-Eya2 binding, biochemical; stronger effect = lower value
Target sequence (O00167 whole entry, looked up): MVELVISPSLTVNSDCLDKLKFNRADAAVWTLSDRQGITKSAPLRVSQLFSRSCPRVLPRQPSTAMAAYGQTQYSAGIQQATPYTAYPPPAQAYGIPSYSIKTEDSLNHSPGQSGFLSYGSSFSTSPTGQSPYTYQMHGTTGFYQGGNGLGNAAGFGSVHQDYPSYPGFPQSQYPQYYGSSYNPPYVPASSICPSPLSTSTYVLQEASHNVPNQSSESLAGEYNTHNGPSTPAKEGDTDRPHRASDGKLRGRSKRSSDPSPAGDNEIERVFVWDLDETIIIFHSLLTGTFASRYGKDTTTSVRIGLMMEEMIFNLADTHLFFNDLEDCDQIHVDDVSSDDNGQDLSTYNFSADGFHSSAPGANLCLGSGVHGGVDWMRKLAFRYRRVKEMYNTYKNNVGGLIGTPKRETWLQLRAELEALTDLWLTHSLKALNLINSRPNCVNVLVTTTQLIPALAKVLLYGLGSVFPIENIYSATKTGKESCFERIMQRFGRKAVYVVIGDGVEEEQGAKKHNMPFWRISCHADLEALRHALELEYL
Target sequence (Q15475 whole entry, looked up): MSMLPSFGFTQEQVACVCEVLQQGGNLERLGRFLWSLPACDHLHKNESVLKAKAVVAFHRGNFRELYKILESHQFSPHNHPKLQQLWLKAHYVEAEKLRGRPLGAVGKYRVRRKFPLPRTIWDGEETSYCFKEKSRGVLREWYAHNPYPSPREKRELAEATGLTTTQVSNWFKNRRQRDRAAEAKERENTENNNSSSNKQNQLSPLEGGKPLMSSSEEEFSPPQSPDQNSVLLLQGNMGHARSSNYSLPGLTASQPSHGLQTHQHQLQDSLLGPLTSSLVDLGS
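Compounds are tested against tagged Six1 and Eya2 proteins bridged by glutathione donor and nickel acceptor beads; after a one-hour incubation at 37 °C without light, AlphaScreen emission is recorded.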
CCT modulator – High-Throughput Screening for Modulators of Cytosolic Chaperonin Activity. purified chaperonin ATPase assay, HTRF ADP detection, 30 min. activity change, % (no concentration beside the values), hits read low. 0.3% of 360,000 active. AID 651819, 2012; in the data active means activity change below about -30%
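ATPase activity: ADP formed was measured by HTRF Transcreener (665/615 nm ratio) after 30 min at 37 deg C with 10 uM ATP. Compounds screened at one 76 uM concentration against 40 or 20 nM TRiC in Tris pH 7.4/KCl/MgCl2/DTT buffer.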
CtBP-E1A blk – qHTS Assay for Inhibitors of the CtBP/E1A Interaction. activity change, % (no concentration beside the values). AlphaScreen GST-E1A/His-CtBP binding, 1536-well; stronger effect = lower value. 0.49% of 340,000 active. CtBP / adenovirus E1A interaction (AlphaScreen)
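Homogeneous bead-based format: GST-tagged E1A captured on glutathione donor beads, His-tagged CtBP on nickel acceptor beads; compounds precede bead addition by 2 h at 37 °C.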
Active calls of the source: *; i = inactive; ? = inconclusive; / = no result shown; ! = not active in a repeat. Hits are enriched below; roughly 1.3% of the tested compounds scored in any of these assays. Unless noted, no stated cut-off is given here; in the data, active means activity change below about -65%; inconclusive means mostly about -30% to -63%; inactive means weaker than that. On the % scale 0 is the no-effect control and ±100 the full control effect.

SMILES	pAkt inh	Six1-Eya2 blk	CCT modulator	CtBP-E1A blk
COc1ccc(N(C(=O)c2ccco2)S(=O)(=O)c2cccs2)cc1	-113.1%*	5.5	-5.5	1.7
Nc1cc(N)c2c(c1)C(=O)c1ccccc1-2	i	-18.2	-2.5	?
Cc1ccc(CC(=O)Nc2nnc(-c3ccc(F)cc3)o2)c(C)c1	i	-13.4	-1.6	/
COc1ccccc1N1CCN(c2nc3ccccc3nc2C(C#N)C(=O)OC(C)C)CC1 (stereo not given)	-97.2%*	?	1.5	-29.1
COc1ccc(NC(=O)CSc2nnc(CCC(=O)O)c(=O)n2N)cc1	i	1.3	-56.1*	/
CCOc1ccc(Br)cc1CNc1ccc2c(c1)OCCO2	i	-77.0*	-8.1	?
CCOc1cc(-c2nccc3cc(OC)c(OC)cc23)cc(OCC)c1OCC	i	-11.8	-0.6	0.8
CCCC(=O)NCCc1nc2ccccc2n1C	-124.1%*	-1.7	-1.7	2.6
O=C(CN1CCOCC1)N/N=C/C(Br)=C\c1ccccc1	i	-21.6	-2.6	-81.4*
CCC(c1nnc(SCC(=O)Nc2cc(C)on2)o1)N(C)C (stereo not given)	i	?	0.8	-91.2*
C=CCc1c(C)nc(C)nc1N/N=C/c1ccccc1O	i	-81.0*	-1.1	-91.8*
CCCCOc1ccc(NC(=O)CSc2nnnn2C)cc1	i	-3.8	-0.2	-7.7
COc1ccc(N=Nc2cnc(C)nc2-c2ccccc2)cc1	i	?	-1.9	-29.1
COc1cccc(/C=N/NC(=O)C(C)n2nc(C)c([N+](=O)[O-])c2C)c1O (stereo not given)	i	-89.4*	0.0	-65.6*
CN(C(=O)NC1CCCCC1)[C@H]1C[C@H]2c3[nH]c4ccccc4c3CCN2C(=O)[C@H]1CO	i	-2.0	-56.7*	-3.5
Cc1[nH]c2c(C)cccc2c1CCNC(=O)c1ccc2c(c1[N+](=O)[O-])C(=O)c1ccccc1C2=O	i	-65.3*	0.1	-91.7*
CCOc1ccccc1-n1c(SCC(N)=O)nnc1-c1ccc(O)cc1	i	-89.7*	0.1	-90.4*
O=C(NCc1ccccc1)C(c1ccc(-c2ccccc2)cc1)N1CCN(c2ccccc2F)CC1 (stereo not given)	i	1.9	/	-1.6
Cc1ccc(C(=O)CSc2nc3ccccc3c(=O)n2-c2ccccc2)s1	-100.1%*	2.0	-0.4	7.1
O=C(CCCOc1ccc(Cl)cc1)Nc1nncs1	-112.0%*	8.8	-2.0	-5.7
O=C(N/N=C/c1cc(Cl)ccc1O)c1cccnc1	i	-67.6*	-1.1	-91.4*
CCOC(=O)c1nn2c(C(F)(F)F)cc(-c3ccc(OC)cc3)nc2c1Br	i	-25.8	-32.8*	/
COC(=O)[C@@]1(Cc2ccccc2)[C@H]2C(=O)N(C)C(=O)[C@H]2[C@H]2CN=C(SCc3ccc(Cl)cc3)N21	i	-7.0	-0.6	4.0
Cc1cc(/C=N/NC(=O)c2cccc(N(C)C)c2)c(C)n1-c1cc(C(=O)O)cc(C(=O)O)c1	i	-67.5*	-1.7	?
O=[N+]([O-])c1cccc(-c2ccc(SCc3cccnc3)nn2)c1	i	?	-76.2*	-12.8
SMILES	pAkt inh	Six1-Eya2 blk	CCT modulator	CtBP-E1A blk
CCCCCCC1NC(C(=O)O)CS1 (stereo not given)	-113.4%*	0.3	0.4	-1.1
CCCn1c(NC(=O)c2ccc(Br)cc2)nc2ccccc21	-87.3%*	3.4	-0.8	2.7
CCOc1ccc(NC(=O)CN(C)C(=O)CCC2CCCCC2)cc1OCC	i	-2.6	-0.4	-0.5
O=C(c1ccc2nc[nH]c2c1)N1CCN(c2ncc(C(F)(F)F)cc2Cl)CC1	i	5.0	0.5	-20.6
CC(C)c1nc2sc3c(NCc4ccco4)ncnc3c2c2c1COC(C)(C)C2	-104.5%*	-15.2	0.2	-5.2
Cc1ccc(C(=O)NC2CC3CCCC(C2)N3C(=S)NCc2ccco2)cc1 (stereo not given)	i	-10.2	-1.9	-1.2
COc1ccc(NC(=O)CSc2nnc(-c3cccs3)n2-c2ccccc2)cc1	-107.2%*	-1.4	0.0	1.3
Cc1nc(SCc2ccc(Cl)c(Cl)c2)n[nH]1	i	2.0	-1.4	/
COc1ccc(C(CCNCc2ccc(N(C)C)cc2)C(C)C)cc1 (stereo not given)	i	-66.6*	-4.0	/
Cc1ccccc1C(=O)Nc1nc(=S)ss1	i	3.6	-57.5*	8.8
Cc1nnc(SCC(=O)Nc2nccs2)s1	i	3.9	1.3	1.6
Cc1sc2nc(SCc3ccccc3)n(Cc3ccco3)c(=O)c2c1C	i	3.1	-1.0	0.9
O=C(O)c1ccc(N=Nc2c(O)ccc3ncccc23)cc1	i	-93.9*	-0.1	/
Cc1nc(SCc2cccc(Oc3ccccc3)c2)n[nH]1	-112.4%*	1.9	-1.5	8.4
Cc1cc(=O)n2nc(N3CCC(C(=O)NCc4ccc(Cl)cc4)CC3)sc2n1	i	-65.3*	-2.1	/
COc1ccc(-c2cnc3c(NC(C)=O)cc(-c4cccc(C(=O)N(C)C)c4)cn23)cc1OC	/	-5.9	-33.0*	-15.6
CCCCNC(=O)CNC(=O)c1cccs1	/	2.3	-1.0	3.7
CN(CC(=O)Nc1cccc(F)c1)C(=O)c1ccc(COc2ccccc2)o1	i	-2.1	-2.8	14.6
CS(=O)CC(O)(c1ccc(F)cc1)C1CC1 (stereo not given)	i	-6.7	-1.1	-1.4
COc1ccc(/C=N/NC(=S)N[C@H]2CC3CCC2C3)cc1 (stereo not given in full)	i	-1.8	-67.1*	-2.9
Cc1noc(NS(=O)(=O)c2ccc(N/C=C\C(=O)c3ccc(Br)cc3)cc2)c1C	i	-21.5	1.7	/
CCOc1ccc(NC(=O)CCC(=O)NNC(=O)COc2ccc(C)cc2Br)cc1	i	15.0	-36.4*	10.5
C[C@H](NC(=O)c1ccc(C(C)(C)C)cc1)C(=O)N1CCOCC1	i	-0.7	-0.5	1.6
CC(C)n1cc(/C=N/NC(=O)COc2cccc3cccnc23)c2ccccc21	i	-16.5	-2.6	-1.5
O=C(Cc1cccs1)N1CCN(S(=O)(=O)c2ccc(Cl)c(C(F)(F)F)c2)CC1	i	13.2	-68.7*	/
SMILES	pAkt inh	Six1-Eya2 blk	CCT modulator	CtBP-E1A blk
Cc1ccc(S(=O)(=O)N2CCN(C(=O)CN3C(=O)CNC3=O)CC2)cc1	i	-7.4	0.9	/
Cc1c(OC(C)C(=O)NCC(O)c2ccccc2)ccc2c3c(c(=O)oc12)CCC3 (stereo not given)	i	-10.6	0.0	-27.4
Cc1noc(NS(=O)(=O)c2ccc(NC(=O)CSc3nnc4c(n3)[nH]c3ccccc34)cc2)c1C	i	-88.5*	-0.1	-90.2*
O=C(CSc1ccc(-c2ccccn2)nn1)NCc1ccccc1	i	-76.1*	-3.9	?
COc1cccc(OC)c1C(=O)NC(=S)Nc1ccc2c(c1)Cc1ccccc1-2	-114.7%*	2.9	-2.0	1.0
CC(=O)Nc1ccc(NC(=O)c2ccccc2Sc2ccc([N+](=O)[O-])cc2Cl)cc1	i	-10.5	-34.5*	5.2
CC(Nc1ccc2ccccc2c1)C(=O)N/N=C/c1ccncc1 (stereo not given)	i	4.5	0.7	0.0
